Bioassay records from PubChem.
An excerpt weighted towards active compounds, which were near 11% of everything screened.
3T3 cytotox: kills NIH 3T3 cells. NIH 3T3 viability, CellTiter-Glo ATP luminescence, 48-72 h. actives 4.3% (n = 94,000). Potency, µM (doses to about 96.7 µM), for the others: at the top dose activity change, negative = cytotoxicity, actives largely listed as inhibitors; further: on the % scale 0 is the no-effect control and ±100 the full control effect; nearly all actives have a fitted effect of over 55% in size
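Cells were seeded at 400 per well, treated with pin-transferred compound, and kept 48 or 72 hr at 37 °C before CellTiter-Glo addition and luminescence imaging of cellular ATP.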
Luciferase inh: blocks purified firefly luciferase enzyme activity; P08659; purified P. pyralis luciferase, luminescence, biochemical; Potency, µM (titrated, usually from 115 µM), usual class: inhibitors; actives 2.5% (n = 76,000); further: on the % scale 0 is the no-effect control and ±100 the full control effect; nearly all actives have a fitted effect of over 65% in size
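Biochemical qHTS: compound (6-point titration) added to 10uM D-luciferin plus 10uM ATP in Tris acetate pH 7.5 buffer with Mg, Tween-20 and BSA, then purified enzyme at 10nM; light output imaged.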
NPR1 antag: human Npr1 receptor antagonism. P16066. HEK293 hNpr1 GloSensor cGMP, ANP-stimulated luminescence. Potency, µM (highest dose often 46.3 µM), for the others: at the top dose activity change, negative = inhibition, hits mostly inhibitors. actives 1.6% (n = 76,000). AID 1347048; calls by dose curve; further: on the % scale 0 is the no-effect control and ±100 the full control effect; nearly all actives have a fitted effect of over 60% in size
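Compound pre-incubated 30 min at room temperature on GloSensor-loaded HEK293 cells stably carrying hNpr1 and the pGS-40F cGMP biosensor. Stimulation uses hNppA at 0.1 nM final; luminescence is taken at baseline and 20 min post-agonist.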
HEK293 tox: kills HEK 293 cells | HEK 293 viability, ATP luminescence (CellTiter-Glo), 48-72 h | Potency, µM (highest dose often 115 µM), inactives show top-dose activity change, negative = cytotoxicity, actives largely listed as inhibitors | actives 6.6% (n = 94,000); further: on the % scale 0 is the no-effect control and ±100 the full control effect; nearly all actives have a fitted effect of over 60% in size
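Pintool-delivered compounds were incubated with HEK 293 cells (250 cells/well) at 37 degree Celsius for 48 or 72 hr. ATP-dependent luminescence (CellTiter-Glo) then reported remaining viable cells.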
Npr1 antag conf: confirmation of human Npr1 natriuretic peptide receptor antagonists. shares compounds with NPR1 antag. HEK293 hNpr1 cGMP GloSensor luminescence, ANP-stimulated. Potency, µM (series often up to 57.6 µM), for the others: at the highest dose activity change, negative = inhibition, hits mostly inhibitors. actives 76% (n = 1,400). AID 1347044; calls by dose curve; further: nearly all actives have a fitted effect of over 70% in size
Npr2 selectivity: hNpr2 antagonism, selectivity versus Npr1 | shares compounds with NPR1 antag | Potency, µM (series often up to 57.6 µM), for inactives: at the highest dose activity change, negative = inhibition, actives largely listed as inhibitors | actives 67% (n = 1,400) | AID 1347046 | HEK293 hNpr2 GloSensor cGMP luminescence, CNP-stimulated; calls by dose curve; further: nearly all actives have a fitted effect of over 70% in size
FLuc counter: FLuc enzyme inhibition, Npr1 counter-screen; AID 1347047; actives 0.7% (n = 1,400); purified FLuc enzyme, luminescence, Km substrate; shares compounds with NPR1 antag; Potency, µM (doses to about 57.6 µM), inactives show at the highest dose activity change, negative = inhibition, actives largely listed as inhibitors; further: 0% is about no effect
GloSensor ctrl: reduces cGMP signal in GloSensor control cells | shares compounds with NPR1 antag | HEK293 GloSensor cGMP, SNP-stimulated, luminescence | Potency, µM (titrated, usually from 57.6 µM), for the others: at the highest dose activity change, negative = inhibition, hits mostly inhibitors | actives 69% (n = 1,400) | AID 1347051; calls by dose curve; further: on the % scale 0 is the no-effect control and ±100 the full control effect; nearly all actives have a fitted effect of over 70% in size
Numbers without * were called inactive; i = inactive; ? = inconclusive; · = no result shown; [ ] = remark or other dose. Unless noted, the call rests on the fitted dose curve; in most records, active means well fitted curve in the direction sought with a large enough effect; inconclusive means small, poorly fitted or top-dose-only effect, or another doubt; inactive means no such curve, though single readings can be large; an effect the other way counts as inactive or inconclusive. Potency means the concentration at half of the fitted maximal effect.

SMILES	3T3 cytotox	Luciferase inh	NPR1 antag	HEK293 tox	Npr1 antag conf	Npr2 selectivity	FLuc counter	GloSensor ctrl
CCCS(=O)(=O)N1[C@H]2CC[C@@H]1c1cnc(-c3ccc(F)cc3)nc1C2	?	i	18µM*	?	17µM*	19µM*	-4%	14µM*
COc1cc2c(cc1Oc1cccc(N(C)C)c1)NC(=O)C21CCN(c2ncc(F)cn2)CC1	?	i	-19%	-18%	·	·	·	·
O=C(Cc1ccc(Cl)cc1)N1Cc2ccccc2CC2(CCCN2CC2CCNC2)C1 (stereo not given)	16µM*	·	·	28µM*	22µM*	6.1µM*	1%	-1%
CCOCC(=O)N1CCC2(CC1)c1nccn1-c1ccccc1CN2C	-4%	i	1%	-4%	·	·	·	·
CC(C)NC(=O)NC[C@H]1C[C@@H]2CCN1C[C@@H]2c1cc(-c2ccc(F)cc2)nn1C	?	i	1%[70.6 µM]	?	·	·	·	·
COc1cc2c(cc1Oc1cccc(N(C)C)c1)NC(=O)C21CCN(Cc2cccc(O)c2)CC1	?	i	11µM*	25µM*	19µM*	22µM*	-3%	17µM*
CCn1nccc1C(=O)N1[C@H]2CC[C@@H]1c1cnc(-c3ccccc3)nc1C2	-39%	i	13µM*	?	17µM*	22µM*	2%	15µM*
CC(=O)Nc1ccc(S(=O)(=O)NC[C@H]2C[C@@H]3CCN2C[C@@H]3c2cc(C3CCCC3)nn2C)cc1	-12%	i	5%	?	·	·	·	·
